Most compounds without a hit are left out; they make up all but 5.4% or so of the library.
aDG glyco act – activators of alpha-DG glycosylation, primary screen, uHTS, Pro5-aDG cells, AlphaScreen | alpha-DG glycosylation AlphaScreen (IIH6); 0% Pro5, 100% B10-LARGE cell signal | activation, % at 10 µM | 0.22% of 360,000 active;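 active = activation of at least 8% versus controls, or a plate z-score of at least 8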;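 note: Pro5 are CHO cells carrying HIG-tagged alpha-DG that lacks glycosylation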
rCAG binder – binders of r(CAG) RNA repeats, primary screen, biochemical, fluorescence; r(CAG) RNA repeat, TO-PRO-1 dye displacement fluorescence; inhibition, % at 3 µM; 1.3% of 370,000 active;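 active = inhibition above the plate cutoff, the mean of all test compounds on that plate plus 3 SD, cut at about 35% in these data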;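 note: higher means more dye released from RNA so lower well fluorescence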
ALR inh – inhibitors of human ALR sulfhydryl oxidase, primary screen, biochemical, H2O2 detection, HRP-luminol luminescence, single point | FAD-linked sulfhydryl oxidase ALR (Homo sapiens), P55789 | purified ALR, DTT oxidation | inhibition, % (test concentration not listed) | 3.8% of 290,000 active | AID 485317, 2010;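 active = mean replicate inhibition above about 79%, with every replicate also reaching it, limit read from the data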
Target sequence (P55789 whole entry, looked up): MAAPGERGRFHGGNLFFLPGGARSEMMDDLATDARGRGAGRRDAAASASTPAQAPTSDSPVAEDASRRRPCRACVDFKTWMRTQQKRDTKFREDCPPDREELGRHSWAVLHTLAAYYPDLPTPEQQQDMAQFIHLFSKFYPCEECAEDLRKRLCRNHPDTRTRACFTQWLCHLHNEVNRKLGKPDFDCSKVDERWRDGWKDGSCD
PHOSPHO1 block – PubChem AID 1565. recombinant PHOSPHO1, absorbance phosphatase assay. 1.1% of 290,000 active. inhibition, % at 13.3 µM; in the data active = inhibition above about 60%
Target sequence (Q8TCT1 whole entry, looked up): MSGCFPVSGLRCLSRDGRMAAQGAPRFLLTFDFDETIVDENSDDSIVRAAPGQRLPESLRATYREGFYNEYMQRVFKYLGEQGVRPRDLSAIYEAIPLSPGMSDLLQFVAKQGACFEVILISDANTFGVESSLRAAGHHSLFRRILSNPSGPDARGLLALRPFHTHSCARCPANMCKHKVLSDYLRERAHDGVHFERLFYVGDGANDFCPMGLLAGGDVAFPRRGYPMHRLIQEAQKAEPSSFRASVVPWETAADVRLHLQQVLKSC
A3A deaminase – APOBEC3A ssDNA deaminase inhibitors, primary screen, selectivity assay for APOBEC3G inhibitor project, biochemical, FAM/TAMRA oligo cleavage fluorescence; recombinant A3A, FAM/TAMRA ssDNA deamination fluorescence; inhibition, % at 20 µM; 0.41% of 330,000 active;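 active = at least 40% inhibition at 20 µM here, with at most 30% in a related deaminase screen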
Target sequence (P31941 whole entry, looked up): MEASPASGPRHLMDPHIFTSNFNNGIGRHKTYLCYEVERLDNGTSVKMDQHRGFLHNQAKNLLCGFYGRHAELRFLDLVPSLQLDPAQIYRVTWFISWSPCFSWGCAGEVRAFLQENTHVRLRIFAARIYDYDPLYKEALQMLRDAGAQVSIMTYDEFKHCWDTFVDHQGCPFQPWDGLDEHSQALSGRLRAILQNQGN
APOBEC3G inh – APOBEC3G DNA deaminase inhibitors, primary screen, biochemical, fluorescence, single-stranded DNA substrate, uHTS | DNA dC->dU-editing enzyme APOBEC-3G (Homo sapiens), Q9HC16 | recombinant A3G, ssDNA deamination FAM/TAMRA fluorescence | inhibition, % at 20 µM | 0.28% of 330,000 active;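 active = inhibition of at least 40% at 20 µM, with no more than 30% in the related APOBEC3A deaminase screen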
Of the large screens only hits and unclear results are named; the others gave an inactive call.

COC(=O)c1ccc(CSc2nc3ccccc3c(=O)n2Cc2ccco2)o1	ALR inh 94
Cc1cccc(C)c1NC(=O)C(c1ccc(-c2ccccc2)cc1)n1c(=O)c(-c2ccco2)nc2ccccc21 (centres undefined)	rCAG binder 41 (no result: ALR inh, PHOSPHO1 block, A3A deaminase, APOBEC3G inh)
CCOC(=O)C(C)On1c(-c2ccc(Cl)cc2)nc2ccc([N+](=O)[O-])cc21 (centres undefined)	PHOSPHO1 block 102
O=c1c(C(c2ccc(Cl)cc2)c2c(O)nc3n(c2=O)CCCS3)c(O)nc2n1CCCS2	none
Nc1nc2ccc(-c3nc4ccccc4o3)cc2s1	ALR inh 97
O=c1ccc(N=Nc2ccccc2)ccc1O	ALR inh 98.0 (no result: A3A deaminase, APOBEC3G inh)
Cc1nn(Cc2ccccc2)c(N)c1-c1ccccc1	ALR inh 97
O=C(NCc1n[nH]c(=S)n1-c1ccc(F)cc1)c1ccc(S(=O)(=O)N2CCCCC2)cc1	none
COc1cc(OC)cc(-c2nc(-c3ccccc3OC)no2)c1	none (no result: ALR inh)
CC(=O)c1ccc(OCC(=O)OCC(=O)NCc2ccco2)cc1	none (no result: PHOSPHO1 block)
c1ccc(Nc2ccccn2)cc1	none
Fc1ccc(-n2[nH]nnc2=S)cc1N1CCCC1	ALR inh 82.2, PHOSPHO1 block 77.7
Cc1cc(Cl)ccc1OCCCC(=O)NO	ALR inh 99
COc1ccc(N2CCN(CCNS(=O)(=O)c3ccc(F)cc3)CC2)cc1	none (no result: aDG glyco act, ALR inh, PHOSPHO1 block, A3A deaminase, APOBEC3G inh)
CCCc1cc(C(=O)N2CCCC(Nc3ccc(C)c(C)c3)C2)n(C)n1 (centres undefined)	ALR inh 98.4
O=C(O)C(=Cc1ccccc1Cl)c1ccccc1	none (no result: rCAG binder, ALR inh, PHOSPHO1 block, A3A deaminase, APOBEC3G inh)
Cc1cccc(C)c1NC(=O)C(c1ccccc1)n1c(=O)c(-c2ccccc2)nc2ccccc21 (centres undefined)	none (no result: ALR inh, PHOSPHO1 block, A3A deaminase, APOBEC3G inh)
CCOc1ccc(S(=O)(=O)NNS(=O)(=O)c2ccc(C)cc2C)cc1	ALR inh 99.2
COc1ccc(NC(=S)NNC(=O)c2ccccc2OC(F)F)cc1	PHOSPHO1 block 73.0
c1ccc(Nc2cccc(Nc3ccccc3)n2)cc1	ALR inh 99
COc1cc(C(=O)NCc2ccco2)cc(OC)c1OC	none
CCOc1ccccc1-c1n[nH]c(=S)o1	PHOSPHO1 block 99.7
Cc1ccc(NC(=O)CN2C(=O)N/C(=C/c3cc(C)n(-c4cccc(C(=O)O)c4)c3C)C2=O)cc1	rCAG binder 71.4 (no result: ALR inh, A3A deaminase, APOBEC3G inh)
COCCNC(=O)C(=O)c1cc(C)n(-c2ccc([N+](=O)[O-])cc2)c1C	ALR inh 97.4
O=S(=O)(CC1NCc2cc(F)ccc21)NCCc1ccccc1 (centres undefined)	none (no result: aDG glyco act, ALR inh, PHOSPHO1 block, A3A deaminase, APOBEC3G inh)
CCC1CCCCN1C(=O)c1cc(COc2ccc3ncccc3c2)on1 (centres undefined)	aDG glyco act 7.6
O=C(NCCN1CCOCC1)c1ccc2c(c1)N(Cc1ccccc1)CCS2	ALR inh 100
CC(=O)Nc1ccc(C(=O)NC(C)c2ccc(-n3ccnc3)cc2)cc1 (centres undefined)	PHOSPHO1 block 67.6
COc1ccc(/C=N/Nc2ccccn2)c(OC)c1OC	ALR inh 99
Fc1ccc(CN2C3=NCCCN3c3ccccc32)cc1	none
CCOC(=O)c1sc(NS(=O)(=O)c2ccc(F)cc2)nc1C	none
O=C(N[C@H](Cc1ccccc1)C(=O)N1CCN(c2ccc(Cl)cn2)CC1)[C@H]1O[C@@H](n2ccc(=O)[nH]c2=O)[C@H](O)[C@@H]1O	none (no result: aDG glyco act, ALR inh, PHOSPHO1 block, A3A deaminase, APOBEC3G inh)
O=C(C1CC(=O)N(c2ccc3c(c2)OCCO3)C1)N1CCN(c2ccccc2O)CC1 (centres undefined)	ALR inh 84
C[C@H]1C2CC(OC(=O)NCc3ccc(Cl)cc3)C(C2)[C@H]2CCCCN21 (some centres undefined)	none (no result: aDG glyco act, ALR inh, PHOSPHO1 block, A3A deaminase, APOBEC3G inh)
N#Cc1cccc(NC(=O)OC2CC3CC2[C@H]2CCCCN2[C@H]3Cc2ccccc2)c1 (some centres undefined)	none (no result: aDG glyco act, ALR inh, PHOSPHO1 block, A3A deaminase, APOBEC3G inh)
CC(C)N(c1ccccc1)c1ccc(NC(=S)NCCN(C)C)cc1	ALR inh 99
O=C(NCc1ccccc1)[C@@H]1CCCN1C(=O)[C@H]1CCCN1C(=O)c1ccc(OC(F)(F)F)cc1	none (no result: aDG glyco act, ALR inh, PHOSPHO1 block, A3A deaminase, APOBEC3G inh)
CCN(CC)c1ccc(NC(=O)COC(=O)c2cccs2)cc1	ALR inh 98, PHOSPHO1 block 100
O=C(/C=C/c1ccco1)Nc1sc2c(c1C(=O)O)CCC2	ALR inh 98
COc1ccc(C2C(C(=O)N3CCN(C=O)CC3)CC(=O)N2c2ccc(OC)cc2)cc1 (centres undefined)	none (no result: aDG glyco act, ALR inh, PHOSPHO1 block, A3A deaminase, APOBEC3G inh)
COc1ccc(-c2nc(C#N)c(N3CCc4ccccc4C3)o2)cc1OC	none
Nc1ccc(OCc2ccccc2)cc1	ALR inh 97
Cc1cc(=O)[nH]c(N/N=C/c2c[nH]c3ccccc23)n1	ALR inh 92
COc1cccc(N2CCN(C(=O)c3cccc(NC4=NC5CS(=O)(=O)CC5S4)c3)CC2)c1 (centres undefined)	ALR inh 100
COc1cc2c(c(OC)c1OC)[C@@]1(c3ccccc3)CCCCC[C@H]1[C@@H]2NC(=O)C(F)(F)F	none (no result: aDG glyco act, ALR inh, PHOSPHO1 block, A3A deaminase, APOBEC3G inh)
O=C1C(=Cc2ccc(Br)o2)C(=O)c2ccccc21	none (no result: rCAG binder, A3A deaminase, APOBEC3G inh)
CCOc1ccc(NC(=O)CCN2CCN(S(=O)(=O)c3ccc(F)cc3)CC2)cc1	none
CS(=O)(=O)c1ccc(S(=O)CC(=O)Oc2ccc(Cl)cc2)c([N+](=O)[O-])c1 (centres undefined)	none (no result: aDG glyco act, rCAG binder)
C[n+]1ccc(/C=N/Nc2nc(Cl)c(C#N)c(Cl)c2Cl)cc1	ALR inh 82.2
CN1/C(=C\C=C(/C#N)C(=O)Nc2ccccc2F)C(C)(C)c2ccccc21	none
Cc1cccc(N2CCN(C(=O)c3ccncc3)CC2C)c1 (centres undefined)	ALR inh 98
C[C@@H]1CN([C@@H](C)CO)C(=O)CCCn2cc(nn2)CO[C@H]1CN(C)C(=O)NC1CCCCC1	none (no result: aDG glyco act, ALR inh, PHOSPHO1 block, A3A deaminase, APOBEC3G inh)
C[C@@H](CCCCC1(C)OCCO1)CCC(=O)N(c1ccccc1)c1ccccc1	none (no result: aDG glyco act, ALR inh, PHOSPHO1 block, A3A deaminase, APOBEC3G inh)
Cc1c(C(C)C)c(=O)n(-c2ccc(S(=O)(=O)NC3CCCCC3)cc2)n1C	none
COc1ccc([C@H]2Oc3cc(O)cc(O)c3C(=O)C2[C@@H]2C(=O)c3c(O)cc(O)cc3O[C@@H]2c2ccc(OC)cc2)cc1 (some centres undefined)	rCAG binder 58 (no result: aDG glyco act)
CC(=O)c1cccc(NC(=O)COC(=O)CCC(=O)c2ccc(F)cc2)c1	none (no result: PHOSPHO1 block)
COCCCNC(=S)N(CCCO)Cc1cc2cc3c(cc2[nH]c1=O)OCCO3	none
COc1ccccc1C(=O)Nc1ccc(N2CCCCC2)cc1	ALR inh 83
S=c1[nH]nc(Cc2cccs2)n1-c1ccccc1Cl	none
O=C(NC(=S)N1CCN(c2ccc(O)cc2)CC1)c1ccco1	ALR inh 99 (no result: PHOSPHO1 block)
CC(C)CCN1C(=O)COc2ccccc2C1c1nnnn1-c1ccc2c(c1)OCCO2 (centres undefined)	none (no result: aDG glyco act, ALR inh, PHOSPHO1 block, A3A deaminase, APOBEC3G inh)
CN(CCCNC(=O)CCC(=O)N1CCOc2ccc(Cl)cc21)Cc1ccccc1	ALR inh 93
COc1ccc(CCNC(=O)CN2CCCc3ccccc32)cc1OC	none
COc1cc(/C=C(\C#N)c2[nH]nc(N)c2C#N)cc(OC)c1O	none
CC(=O)Nc1cccc(NC(=O)CSc2nn3c(=O)c(C)nnc3s2)c1	ALR inh 98.2
C=CCn1c(SCC)nc2sc3c(c2c1=O)CCc1ccccc1-3	none
